From PubChem BioAssay AID504651 (National Center for Advancing Translational Sciences (NCATS), 2011)
The whole screen tested about 360,000 compounds, of which about 130 (0.036%) were called active. Rule as the data show it: active = potentiation above about 30%; inactive = the rest. The sample as a whole holds a higher share of actives than the screen did.

target: D(1A) dopamine receptor (Homo sapiens) (UniProt P21728); assay: Potentiators of Human D1 Dopamine Receptor: qHTS; conditions: HEK293 TREx D1 cells, calcium flux, dopamine EC20 potentiation; at 10 µM; active compounds read high; also: 0% is about no effect
Sequence (P21728 whole entry, looked up): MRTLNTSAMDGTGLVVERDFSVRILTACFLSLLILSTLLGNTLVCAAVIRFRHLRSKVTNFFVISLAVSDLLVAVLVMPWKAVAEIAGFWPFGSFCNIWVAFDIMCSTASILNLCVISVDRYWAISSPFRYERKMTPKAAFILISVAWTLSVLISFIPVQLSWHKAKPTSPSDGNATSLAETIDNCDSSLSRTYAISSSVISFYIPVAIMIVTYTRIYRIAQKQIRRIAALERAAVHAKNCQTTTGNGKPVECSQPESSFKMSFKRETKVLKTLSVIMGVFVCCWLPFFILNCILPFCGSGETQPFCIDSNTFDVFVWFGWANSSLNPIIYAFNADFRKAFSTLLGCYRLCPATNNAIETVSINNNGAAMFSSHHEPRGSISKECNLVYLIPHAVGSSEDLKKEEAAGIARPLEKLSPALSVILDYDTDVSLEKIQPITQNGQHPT

| Structure (SMILES) | potentiation |
| --- | --- |
| Cc1ccc(OCC(=O)Nc2ccccc2C(=O)NC2CC2)cc1 | -0.15% (inactive) |
| O=C(NCC12CC3CC(CC(C3)C1)C2)c1cc2nc(-c3ccccc3)cc(C(F)(F)F)n2n1 | 0.55% (inactive) |
| CC(C)S(=O)(=O)c1oc(-c2ccc(F)cc2)nc1S(=O)(=O)c1ccc(F)cc1 | 3.35% (inactive) |
| O=C(CCCn1c(=O)c2cccn2c2cccnc21)NCc1ccc(F)cc1 | -4.5% (inactive) |
| Brc1ccc2c(c1)NC(c1cccnc1)=NC(c1ccccc1)=N2 | 35.8% (active) |
| COc1ccc(CCNc2nc(-c3ccc(F)cc3)cc(C(F)(F)F)n2)cc1OC | 3.1% (inactive) |
| COc1ccccc1CNCc1ccc(C(=O)O)s1 | -0.25% (inactive) |
| O=C(COc1ccc(Cl)cc1)N(Cc1ccco1)Cc1ccco1 | 1.05% (inactive) |
| O=S(=O)(c1ccc2c(c1)OCCCO2)N1CCN(S(=O)(=O)c2c(F)cccc2F)CC1 | -3.35% (inactive) |
| Cc1cc(C)cc(NC(=O)c2cnc3sc(N4CCCC4)nn3c2=O)c1 | -4.45% (inactive) |
| O=C(CCSCc1ccccc1F)N1CCN(c2ccc(Cl)cc2)CC1 | -0.6% (inactive) |
| CCOc1ccc(S(=O)(=O)c2cn(Cc3ccc(OC)cc3)c3ccc(F)cc3c2=O)cc1 | -1.95% (inactive) |
| COc1cccc(C(=O)NC2CCN(C#N)CC2)c1 | -6.95% (inactive) |
| Cc1ccc(NC(=O)c2oc3ccc(S(=O)(=O)N4CCCCC4)cc3c2C)cc1Cl | 3.15% (inactive) |
| COc1cccc(NC(=O)N(Cc2cn(C)c3ccccc23)C2CCCCCC2)c1 | 1.8% (inactive) |
| Cc1ccc(-c2nc(SCc3ccc(Br)cc3)n3[nH]c(=O)cc3n2)cc1 | -0.15% (inactive) |
| O=C(CNC(=O)c1ccc(Cl)c(C(F)(F)F)c1)OC(C(=O)Nc1cc(C(F)(F)F)ccc1Cl)c1ccccc1 (stereo not drawn) | 1.3% (inactive) |
| COc1ccc(-n2ccn(CC(=O)Nc3ccc(C)c(C)c3)c(=O)c2=O)cc1OC | -0.8% (inactive) |
| Nn1c(SCC(=O)NC(=O)NC2CCCC2)nnc1-c1ccccc1F | -9.3% (inactive) |
| CCN1CCN(c2cc(C)c3cc(NC(=O)c4cc(Cl)ccc4OC)ccc3n2)CC1 | -1.15% (inactive) |
| COc1ccc(OCCCn2c(C3CC(=O)N(c4ccc(F)cc4)C3)nc3ccccc32)cc1 (stereo not drawn) | -2% (inactive) |
| CC(=O)Nc1cccc(NC(=O)CSc2cn(CC(=O)N3CCCC3)c3ccccc23)c1 | -2.85% (inactive) |
| O=C(CS(=O)(=O)c1cccc2nsnc12)N1CCN(c2cccc(Cl)c2)CC1 | 0.15% (inactive) |
| O=C(CNC(=O)c1ccccc1)OC(C(=O)Nc1cc([N+](=O)[O-])ccc1F)c1ccccc1 (stereo not drawn) | 5.6% (inactive) |
| O=C(Cn1cc(SCc2cccc(Cl)c2)c2ccccc21)N1CCCCC1 | -2.05% (inactive) |
| CCc1ccc(S(=O)(=O)c2nnn3c2nc(N2CCN(CC)CC2)c2sccc23)cc1 | 1.1% (inactive) |
| Cc1ccc(SCC(=O)Nc2ccc3oc(-c4ccccc4F)nc3c2)cc1 | -1.1% (inactive) |

| Structure (SMILES) | potentiation |
| --- | --- |
| COc1ccc([N+](=O)[O-])cc1C1NN=C(c2cccc3ccccc23)S1 (stereo not drawn) | 0.861% (inactive) |
| Cn1nnnc1SCCCNCc1cccc(OCc2ccc(Cl)cc2)c1 | 0.9% (inactive) |
| COc1ccc(N2C(=O)CS(=O)(=O)C23C(=O)N(Cc2ccc(C)cc2)c2ccccc23)cc1Cl (stereo not drawn) | -6.6% (inactive) |
| CCOC(=O)Cn1c(=O)n(-c2ccccc2OC)c2nc(-c3cccc(F)c3)nc(C(N)=O)c21 | -1.3% (inactive) |
| O=S(=O)(c1ccccc1)c1nc(-c2ccc(Cl)cc2Cl)oc1N1CCCCC1 | -2.95% (inactive) |
| Cc1ccc(C2CCN(C(=O)c3cnn(-c4ccccc4Cl)c3C3CCN(C(=O)OC(C)(C)C)CC3)C2)cc1 (stereo not drawn) | 2% (inactive) |
| O=C(Nc1nc2c(s1)CCCC2)c1ccccc1F | 0.5% (inactive) |
| CC(C)c1ccc(C2CC(=O)N3CN(C4CCCCC4)CSC3=C2C#N)cc1 (stereo not drawn) | 9.05% (inactive) |
| COc1ccccc1-c1cc(C(F)(F)F)nc(S(=O)(=O)CCCC(=O)Nc2ccc(F)cc2F)n1 | -0.1% (inactive) |
| CCOC(=O)C1CCCN(C(=O)c2ccc3c(c2)sc2nc(-c4ccc(CC)cc4)cn23)C1 (stereo not drawn) | -1.95% (inactive) |
| CC(C)(C)OC(=O)N1CCC(c2c(C(=O)N3CCc4ccccc4C3)cnn2-c2ccc(F)cc2)CC1 | -4.3% (inactive) |
| COc1ccccc1N1CCN(CCCNC(=O)c2cnn(-c3ccccc3Cl)c2C2CCN(C(=O)OC(C)(C)C)CC2)CC1 | -8.55% (inactive) |
| O=C(NCCc1ccccc1)c1ccc2c(c1)N(Cc1ccc(F)cc1)C(=O)c1ccccc1S2(=O)=O | 2.25% (inactive) |
| CC(C)c1ccc(NC(=O)Cn2nnc(C(=O)NCCc3ccccc3)c2N)cc1 | -1.7% (inactive) |
| Cc1ccc(S(=O)(=O)NC(N)=NCCC[C@@H](NC(=O)CNC(=O)c2ccccc2)C(=O)Nc2cc(C(F)(F)F)ccc2Cl)cc1 | 5.3% (inactive) |
| CCCCN(CC)CCCNC(=O)Cn1ncc2c([nH]c3ccc(C)cc32)c1=O | 1.4% (inactive) |
| Cc1ccc(NC(=O)c2ccc(CN3CC(=O)N4CCCCC4C3=O)cc2)c(Cl)c1 (stereo not drawn) | 1.5% (inactive) |
| Cc1cccc(C)c1-n1ncc(C(=O)NCCCN2CCCCC2)c1C1CCN(C(=O)OC(C)(C)C)CC1 | 31.8% (active) |
| Cc1cccc(NC(=O)C2CCCN2S(=O)(=O)c2cccc3nsnc23)c1C (stereo not drawn) | -2.95% (inactive) |
| COc1ccc(N2CCN(C(=O)c3c(C)oc4nc(C)nc(N5CCCC5)c34)CC2)cc1 | -1.55% (inactive) |
| Cn1nnnc1Sc1ncnc2scc(-c3ccccc3[N+](=O)[O-])c12 | 9.9% (inactive) |
| Cc1ccccc1OCCC(=O)OCC(=O)NC(C)c1ccccc1 (stereo not drawn) | -0.3% (inactive) |
| CC(=O)c1ccc(NC(=O)CSc2nnc(NC(=O)Nc3ccccc3)s2)cc1 | 4.75% (inactive) |
| Cc1ccc(C(=O)NC2CCN(C#N)CC2)cc1 | -6.15% (inactive) |
| CCOc1ccccc1NC(=O)COc1ccc(S(=O)(=O)N2CCCC2)cc1 | -4.6% (inactive) |
| Cc1ccc(CCNC(=O)Cn2c(-c3cccs3)cc3cc(F)ccc32)cc1 | -3.65% (inactive) |
